USP1 inh = Inhibitors of USP1/UAF1: Primary Screen; recombinant USP1/UAF1, Ub-Rhodamine cleavage fluorescence; Potency, µM (series often up to 57.1 µM), inactives show top-dose activity change, negative = inhibition, hits mostly inhibitors; hit rate 0.23% among 390,000; AID 743255, 2014; also: % is scaled to controls: 0 for no effect and ±100 for the full control effect; nearly all actives have a fitted effect of over 60% in size
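USP1/UAF1 complex at 1 nM was preincubated with compound for 15 min at room temperature, then Ub-Rho substrate (150nM final) was added. Fluorescence (480/540 nm) was read kinetically, 6 reads every 60 seconds.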
EPAC2 antagonist = qHTS for Antagonist of cAMP-regulated guanine nucleotide exchange factor 2 (EPAC2): primary screen; Rap guanine nucleotide exchange factor 4 (Homo sapiens), Q8WZA2; EPAC2 GEF exchange of Rap1B-BODIPY-GDP, fluorescence; Potency, µM (titrated, usually from 114 µM), without a hit: top-dose activity, negative = inhibition, usual class: inhibitors; hit rate 0.18% among 360,000; AID 720708, 2013; also: % is scaled to controls: 0 for no effect and ±100 for the full control effect; nearly all actives have a fitted effect of over 45% in size
EPAC2 ag = qHTS for Agonist of cAMP-regulated guanine nucleotide exchange factor 4 (EPAC2): primary screen; Rap guanine nucleotide exchange factor 4 (Homo sapiens), Q8WZA2; EPAC2 activation, biochemical qHTS; response scale: 100% = 6.5 mM cAMP response; Potency, µM (top dose mostly 154 µM), without a hit: at the highest dose activation, hits mostly activators; hit rate 0.079% among 360,000; AID 720711, 2013; also: nearly all actives have a fitted effect of over 50% in size
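Setup: EPAC2 100 nM, labeled Rap1B complex 250 nM, free GDP 50 uM. Compound titrations pinned in, brief spin, 5 min room temperature incubation. Kinetic fluorescence read over 30 min, normalized to 6.5 mM cAMP.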
EPAC1 ag = qHTS for Agonist of cAMP-regulated guanine nucleotide exchange factor 3 (EPAC1): primary screen | EPAC1 agonist qHTS, biochemical assay; response scale: 100% = response to 6.5 mM cAMP | hit rate 0.073% among 360,000 | Potency, µM (highest dose often 154 µM), without a hit: at the highest dose activation, most hits filed as activators; also: nearly all actives have a fitted effect of over 60% in size
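Fluorescent GDP-exchange assay: 100 nM EPAC1 with 250 nM Rap1B preloaded with BODIPY-GDP and 50 uM GDP; compounds tested as concentration series, 5 min at room temperature, then read every 5 min for 30 min (ex 480/em 540 nm); normalized to 6.5 mM cAMP.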
HEK293 tox = qHTS of GLP-1 Receptor Inverse Agonists: Cytotox Screen; Potency, µM (series often up to 38.3 µM), for inactives: at the top dose activity change, negative = inhibition, actives largely listed as inhibitors; hit rate 0.13% among 410,000; HEK293 cAMP-luciferase reporter cells, luminescence, 24 h; AID 624418, 2012;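 also: loss of luciferase light is scored as toxicity; % is scaled to controls: 0 for no effect and ±100 for the full control effect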
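Luminescence readout: signal drop marks cytotoxicity. Plated cells grew 12 h at 37 °C, 5% CO2, received 23 nL compound for 24 h, then got luciferase reagent, read after 12 min at RT.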
EPAC1 antagonist = qHTS for Antagonist of cAMP-regulated guanine nucleotide exchange factor 3 (EPAC1): primary screen. AID 720709, 2013. EPAC1 GEF assay, Rap1b-BODIPY-GDP exchange fluorescence. hit rate 0.14% among 360,000. Potency, µM (highest dose often 115 µM), for inactives: at the top dose activity change, negative = inhibition, most hits filed as inhibitors. Rap guanine nucleotide exchange factor 3 (Homo sapiens), O95398;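 also: plate controls were vehicle for no effect and positive control for full effect; nearly all actives have a fitted effect of over 50% in size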
Starred values were filed as active, the others as inactive; ? = inconclusive; . = not tested or not shown; [ ] = dose if it differs, or a comment. An excerpt weighted towards active compounds, which were near 0.55% of everything screened. Calls follow the shape of the dose curve; as a rule, active = well fitted curve in the direction sought with a large enough effect; inconclusive = small, poorly fitted or top-dose-only effect, or another doubt; inactive = no such curve, though single readings can be large; an effect the other way counts as inactive or inconclusive. Potency is read from the fitted curve at half-maximal effect.

SMILES	USP1 inh	EPAC2 antagonist	EPAC2 ag	EPAC1 ag	HEK293 tox	EPAC1 antagonist
O=C(c1ccccc1)c1ccc2nc(-c3ccco3)c(-c3ccco3)nc2c1	?	-15%	-6%	-3%	1%	50µM*
CCOc1ccc(NC(=O)c2ccc3nc(C(C)C)oc3c2)cc1	0%	.	.	.	-8%	.
CCC1CN(C(=O)N2CCC(C(=O)NCCC3=CCCCC3)CC2)c2cc(C)ccc2O1 (centres undefined)	-4%	.	.	.	-3%	.
O=C(O)CSc1cc(NS(=O)(=O)c2cccc([N+](=O)[O-])c2)c2ccccc2c1O	18µM*	?	112µM*	24%	3%	?
O=C1CC(=O)N(Cc2ccco2)C(=O)N1	-23%	?	2%	20%	7%	?
CCCCCCc1cc2cc(-c3nnc(-c4ccccc4O)o3)c(=O)oc2cc1O	8.9µM*	71%	?	?	134%	39%
O=C(Nc1sc2c(c1C(=O)O)CCCCC2)c1ccccc1	-23%	1%	-1%	-14%	-26%	-11%
CCOC(=O)C1Nc2ccc(C(=O)O)cc2C2C=CCC12 (centres undefined)	18µM*	1%	9%	20%	-12%	6%
CCOC(=O)c1c(C)sc(-c2c(-c3cccc(Cl)c3)[nH]c3c2c(=O)n(C)c(=O)n3C)c1O	16µM*	.	.	.	7%	.
CC(C)Cc1csc(NC(=O)c2ccc(Cl)cc2)c1C(=O)O	-10%	-1%	-4%	-11%	-5%	18µM*
O=C(Nc1nnc(SCc2ccc(F)cc2)s1)c1ccccn1	-12%	4%	11%	-2%	5.6µM*	-18%
CCOc1ccc(CNC(=O)Cn2nc(C)c3nn(-c4ccc(Cl)cc4)c(C)c3c2=O)cc1OC	-3%	.	.	.	-5%	.
Cc1c2cnn(CC(=O)N3CCN(c4ccccc4)CC3)c(=O)c2c(C)n1Cc1ccc(F)cc1	6%	.	.	.	-2%	.
CCCC(=O)Nc1nnc(SCc2cc(=O)c3ccc(C)cc3[nH]2)s1	-13%	.	.	.	14%	.
CCc1nn(CC(=O)NCC(C)c2ccccc2)c(=O)c2cc3c(OC)cccc3n12 (centres undefined)	-26%	.	.	.	-4%	.
Cc1cc(C)cc(Nc2cc(=O)n(C3CCCCC3)c(=O)[nH]2)c1	-3%	-3%	-9%	-10%	?	-10%
CCCCCCCCCC1(CC(=O)OCC)SCCN1C(N)=O (centres undefined)	?	-24%	-5%	-33%	?	-13%
COCCNC(=O)CCN1C(=O)c2cccnc2Oc2ccc(C)cc21	-8%	.	.	.	-2%	.
O=C(Cc1ccccc1)N(Cc1cccnc1)c1nc2c(F)cc(F)cc2s1	-26%	.	.	.	3%	.
CCCC(=O)O[C@@H]1C[C@@H](C)N(C(=O)c2ccccc2)c2ccc(C)cc21	-13%	20µM*	-20%	-3%	-2%	8%
CCc1nc2c(OCc3ccc(C#N)cc3)cccn2c1N(C)C(=O)c1ccc(C)cc1	.	?	6%	8%	-3%	21%
Oc1ccc(Cl)cc1CNc1cccc2cccnc12	-27%	56µM*	10%	-16%	3%	-16%
c1ccc(COc2cccc(CNCc3cccnc3)c2)cc1	-2%	1%	7%	5%	15%	-23%
CCOc1ccc(NC(=O)c2sc3nc4c(cc3c2N)CN(Cc2ccccc2)CC4)cc1	0%	.	.	.	2%	.
CCN(CC)c1ccc(CNS(=O)(=O)c2cc3c(cc2C)NC(=O)CO3)cc1	-4%	.	.	.	3%	.
SMILES	USP1 inh	EPAC2 antagonist	EPAC2 ag	EPAC1 ag	HEK293 tox	EPAC1 antagonist
COc1ccc(-c2noc(Cn3c(=O)c4ccccc4n(CC(=O)Nc4cccc(C(F)(F)F)c4)c3=O)n2)cc1	-7%	.	.	.	-3%	.
Cc1ccccc1NC1c2ccccc2C(=O)N1Cc1ccco1 (centres undefined)	-27%	32µM*	8%	-10%	-8%	3%
COc1cccc(S(=O)(=O)N(C)C[C@H]2Oc3cc(Br)ccc3S(=O)(=O)N([C@@H](C)CO)C[C@H]2C)c1	18µM*	?	3%	8%	-23%	-15%
O=C(COC(=O)/C=C/c1cccs1)Nc1ccc(F)cc1	-23%	12%	0%	-5%	1%	-1%
COc1cc(/C=C2\SC(=O)N(c3ccccc3Cl)C2=O)cc([N+](=O)[O-])c1O	-20%	?	-5%	0%	?	79µM*
Cc1ccc(C2=N/C(=C\c3c(C)nn(-c4ccccc4)c3N3CCCC3)C(=O)O2)cc1	-18%	36%	100µM*	-3%	3%	11%
Oc1ccc(NCc2cccc(OCc3ccc(F)cc3)c2)cc1	?	-29%	18%	14%	-33%	45µM*
CCCCc1c(C)nn(-c2nnc3c4ccccc4n(CC)c3n2)c1C	-11%	0%	-6%	-9%	10µM*	-11%
Cc1nc(N2CCOCC2)c2c3c(sc2n1)CCC3	-7%	-14%	2%	-7%	12%[0.307 µM]	3%
CC(=O)/C=C/n1c(=S)oc2ccccc21	-10%	7%	8%	-4%	11µM*	-7%
Cc1cc(C)cc(NC(=O)c2ccc3oc(=O)c(S(=O)(=O)c4ccc(F)cc4)cc3c2)c1	-19%	.	.	.	24%	.
COc1cc(/C=N/NC(N)=S)ccc1OC(=O)c1ccc(C)cc1	-20%	8%	-10%	9%	?	4%
Cc1ccc(S(=O)(=O)c2nc(-c3ccco3)oc2SCC(C)C)cc1	-23%	.	.	.	0%	.
O=C1c2ccccc2C(=O)C12OC2c1cccc2ccccc12 (centres undefined)	14µM*	?	21%	11%	-61%	?
CCOc1ccc(NC(=NCc2ccc3c(c2)OCO3)SC2CC(=O)N(c3ccc(C(=O)O)cc3)C2=O)cc1 (centres undefined)	-2%	-15%	1%	?	-1%[1.53 µM]	28µM*
O=C(CSc1cccc[n+]1[O-])Nc1ccccc1Oc1ccccc1	-6%	-18%	1%	13%	0.79µM*	2%
Cc1cc(Br)c2c(c1)[C@](O)(c1cn(C)c3ccccc13)C(=O)N2C	.	22µM*	5%	3%	-9%	-8%

Assay outcomes: PubChem, National Center for Advancing Translational Sciences (NCATS)
